Values joined by “and” are separate entries in the source; they are usually repeats but may differ in a detail not shown here. Equal values may be shown once. Out of some 5,500 compounds screened, about 2,000 (36%) were called active. Another 18% or so got no clear call; they are omitted. Rule as the data show it: active = normalized growth mostly below about 0.91 (no sharp cut-off); inconclusive = no clear call, values can overlap the other calls; inactive = mostly above about 0.92. The list shows a part of the results.
Test: chemical genetic growth profiling, strain panel (AID 1159580);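 also: tested at 20 µM; growth read once vehicle control cultures reached saturation at 30 °C; 1 = growth at the plate median or of vehicle wells; lower values mean less growth of the strain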
Conditions: S. cerevisiae deletion strains, growth OD

Measured: normalized growth

CC[N+](CC)(CC)CCOc1cccc(OCC[N+](CC)(CC)CC)c1OCC[N+](CC)(CC)CC
inactive: locus YAL013W, strain DEP1, stronger effect = lower value 1.01 | locus YAL021C, strain ccr4, stronger effect = lower value 1.02 | locus YAL026C, strain drs2, stronger effect = lower value 1.01 | locus YAL030W, strain snc1, stronger effect = lower value 1.02 | locus YAL040C, strain CLN3, stronger effect = lower value 1.01 | locus YBL061C, strain skt5, stronger effect = lower value 1.02 | locus YBR009C, strain hhf1, stronger effect = lower value 1 | locus YBR021W, strain FUR4, stronger effect = lower value 1.01 | locus YBR023C, strain chs3, stronger effect = lower value 1.02 | locus YBR171W, strain sec66, stronger effect = lower value 1.02 | locus YBR229C, strain ROT2, stronger effect = lower value 1.01 | locus YBR231C, strain swc5, stronger effect = lower value 0.958 | locus YBR279W, strain paf1, stronger effect = lower value 1.03 | locus YCL011C, strain gbp2, stronger effect = lower value 1.02 | locus YCL016C, strain dcc1, stronger effect = lower value 1.02 | locus YCL029C, strain bik1, stronger effect = lower value 1 | locus YCL061C, strain MRC1 (second series), stronger effect = lower value 0.999 | locus YCL061C, strain MRC1, stronger effect = lower value 1.01 | locus YCL069W, strain vba3, stronger effect = lower value 1.01 | locus YCR088W, strain abp1, stronger effect = lower value 1.02 | locus YDL005C, strain med2, stronger effect = lower value 1.03 | locus YDL035C, strain GPR1, stronger effect = lower value 1 | locus YDL040C, strain nat1, stronger effect = lower value 1.01 | locus YDL074C, strain BRE1, stronger effect = lower value 1.02 | locus YDL101C, strain DUN1, stronger effect = lower value 1.01 | locus YDL134C, strain PPH21, stronger effect = lower value 1 | locus YDL185W, strain tfp1, stronger effect = lower value 1.02 | locus YDL192W, strain arf1, stronger effect = lower value 1.01 | locus YDR001C, strain nth1, stronger effect = lower value 1.01 | locus YDR069C, strain doa4, stronger effect = lower value 0.999 | locus YDR101C, strain arx1, stronger effect = lower value 0.996 | locus YDR137W, strain rgp1, stronger effect = lower value 1.05 | locus YDR150W, strain NUM1, stronger effect = lower value 0.995 | locus YDR159W, strain sac3, stronger effect = lower value 0.965 | locus YDR162C, strain NBP2, stronger effect = lower value 1.01 | locus YDR195W, strain ref2 0.983 | locus YDR297W, strain sur2, stronger effect = lower value 1.01 | locus YDR318W, strain mcm21, stronger effect = lower value 1.01 | locus YDR334W, strain swr1, stronger effect = lower value 1.01 | locus YDR335W, strain msn5, stronger effect = lower value 1.01 | locus YDR363W, strain ESC2, stronger effect = lower value 1.02 | locus YDR388W, stronger effect = lower value 1.01 | locus YDR502C, strain sam2, stronger effect = lower value 1 | locus YEL003W, strain gim4, stronger effect = lower value 1.01 | locus YEL037C, strain rad23, stronger effect = lower value 1.01 | locus YEL061C, strain CIN8 (second series), stronger effect = lower value 1.01 | locus YEL061C, strain CIN8, stronger effect = lower value 1.01 | locus YER002W, strain NOP16, stronger effect = lower value 0.986 | locus YER015W, strain faa2, stronger effect = lower value 0.994 | locus YER016W, strain bim1, stronger effect = lower value 0.984 | locus YER110C, stronger effect = lower value 1.01 | locus YER111C, strain swi4, stronger effect = lower value 1.02 | locus YER155C, strain BEM2 (second series), stronger effect = lower value 0.914 | locus YER155C, strain BEM2, stronger effect = lower value 1.02 | locus YER167W, strain BCK2, stronger effect = lower value 1.01 | locus YFR010W, strain ubp6, stronger effect = lower value 1.01 | locus YGL078C, strain dbp3, stronger effect = lower value 1 | locus YGL086W, strain mad1, stronger effect = lower value 0.98 | locus YGL167C, strain pmr1, stronger effect = lower value 1.02 | locus YGL173C, strain kem1, stronger effect = lower value 1.01 | locus YGL227W, strain vid30, stronger effect = lower value 1.03 | locus YGL240W, strain doc1, stronger effect = lower value 0.994 | locus YGL248W, strain PDE1, stronger effect = lower value 1.01 | locus YGL253W, strain hxk2, stronger effect = lower value 1.01 | locus YGR135W, strain pre9, stronger effect = lower value 1.03 | locus YGR229C, strain SMI1, stronger effect = lower value 1.05 | locus YGR252W, strain gcn5, stronger effect = lower value 0.969 | locus YHR013C, strain ard1, stronger effect = lower value 1.02 | locus YHR027C, strain rpn1, stronger effect = lower value 1.01 | locus YHR030C, strain SLT2, stronger effect = lower value 1 and 1.01 | locus YHR079C, strain IRE1 (second series), stronger effect = lower value 1.02 | locus YHR079C, strain IRE1, stronger effect = lower value 1.03 | locus YHR094C, strain hxt1, stronger effect = lower value 1.01 | locus YHR129C, strain ARP1, stronger effect = lower value 1 | locus YHR142W, strain chs7, stronger effect = lower value 1.02 | locus YHR200W, strain rpn10, stronger effect = lower value 1.02 | locus YIL066C, strain RNR3, stronger effect = lower value 1.01 | locus YIL073C, strain SPO22, stronger effect = lower value 1.05 | locus YIL125W, strain kgd1, stronger effect = lower value 1.01 | locus YIR030C, strain dcg1, stronger effect = lower value 1.01 | locus YJL092W, strain hpr5, stronger effect = lower value 1.02 | locus YJL095W, strain BCK1 (second series), stronger effect = lower value 1.02 | locus YJL095W, strain BCK1, stronger effect = lower value 1.02 and 0.997 | locus YJL115W, strain asf1, stronger effect = lower value 1.02 | locus YJL129C, strain trk1, stronger effect = lower value 1.01 | locus YJL134W, strain LCB3, stronger effect = lower value 1.01 | locus YJL154C, strain vps35, stronger effect = lower value 1.01 | locus YJL164C, strain tpk1, stronger effect = lower value 1.03 | locus YJL166W, strain qcr8, stronger effect = lower value 1.03 | locus YJL168C, strain set2, stronger effect = lower value 1.01 | locus YJL187C, strain SWE1 (second series), stronger effect = lower value 1.01 | locus YJL187C, strain SWE1, stronger effect = lower value 1.02 | locus YJR043C, strain POL32, stronger effect = lower value 1.01
active: locus YDR392W, strain spt3, stronger effect = lower value 0.673
